High-throughput results from PubChem BioAssay.
gsp agonist – qHTS for Agonist of gsp, the Etiologic Mutation Responsible for Fibrous Dysplasia/McCune-Albright Syndrome: qHTS; gsp mutant cells, cAMP HTRF, 30 min; Potency, µM (titrated, usually from 76.9 µM), usual class: activators; hit rate 0.13% among 340,000; active means well fitted activation curve with a large enough effect; inconclusive means small, poorly fitted or top-dose-only effect, or another doubt; inactive means no such curve, though single readings can be large or run the other way; cell line not stated here;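 further: phosphodiesterase inhibitor Ro 20-1724 added with compounds to block cAMP breakdown; nearly all actives have a fitted effect of over 60% in size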
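Cells in DMEM/10% FBS with G418 were pretreated with compounds in DMSO plus […] (300 uM stock) for 30 min at 37C. cAMP was measured by HTRF (cAMP-d2 plus anti-cAMP antibody-K) after 30 min at room temperature.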
RXFP1 ag – qHTS Assay for Agonists of the Relaxin Receptor RXFP1. Relaxin receptor 1 (Homo sapiens), Q9HBX9. HEK293T-RXFP1 cAMP TR-FRET, 30 min; response scale: percent of porcine relaxin response, buffer zero. Potency, µM (top dose mostly 57.5 µM), usual class: activators. hit rate 0.3% among 370,000. AID 2676, 2010; active means well fitted activation curve with a large enough effect; inconclusive means small, poorly fitted or top-dose-only effect; further: nearly all actives have a fitted effect of over 60% in size
Target sequence (Q9HBX9 whole entry, looked up): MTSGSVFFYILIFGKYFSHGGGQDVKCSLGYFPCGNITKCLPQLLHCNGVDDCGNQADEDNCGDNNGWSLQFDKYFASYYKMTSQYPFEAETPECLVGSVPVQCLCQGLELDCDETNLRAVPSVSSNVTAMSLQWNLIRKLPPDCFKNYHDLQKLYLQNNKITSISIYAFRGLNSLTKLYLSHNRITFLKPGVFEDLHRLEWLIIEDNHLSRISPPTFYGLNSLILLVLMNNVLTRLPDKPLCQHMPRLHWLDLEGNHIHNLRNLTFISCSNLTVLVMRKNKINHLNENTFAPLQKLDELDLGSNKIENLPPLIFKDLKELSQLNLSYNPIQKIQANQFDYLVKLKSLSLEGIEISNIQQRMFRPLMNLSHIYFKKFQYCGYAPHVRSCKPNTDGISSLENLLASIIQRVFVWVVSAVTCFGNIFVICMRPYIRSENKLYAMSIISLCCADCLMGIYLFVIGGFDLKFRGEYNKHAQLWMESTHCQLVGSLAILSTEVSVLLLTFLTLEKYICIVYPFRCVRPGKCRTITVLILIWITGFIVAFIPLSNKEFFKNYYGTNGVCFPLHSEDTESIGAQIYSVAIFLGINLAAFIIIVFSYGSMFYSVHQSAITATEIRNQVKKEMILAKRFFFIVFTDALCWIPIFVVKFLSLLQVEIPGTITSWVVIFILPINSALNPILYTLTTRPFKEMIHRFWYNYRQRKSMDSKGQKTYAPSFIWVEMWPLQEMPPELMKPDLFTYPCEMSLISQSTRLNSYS
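HEK293 cells stably expressing RXFP1, treated 30 min at 37C with compounds plus PDE4 inhibitor Ro 20174; cAMP measured by HTRF TR-FRET. Normalized to buffer and 29 nM porcine relaxin; EC50 by Hill fit.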
pAkt inh – HTS Assay for Inhibitors of Akt Phophorylation: Primary Screen. Neuro2A IGF-stimulated pAkt S473 HTRF, 20 min; hits give low values. activity change, % for hits at 50 µM. hit rate 0.32% among 360,000. AID 651550, 2012; in the data active means activity change below about -80%; inconclusive means mostly about -51% to -80%
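Neuro2A cells (4,500/well, DMEM with 0.5% FBS) were treated with compound at a single 50 µM final concentration, stimulated with 6 nM IGF for 20 min at 37 °C, and lysed. Phospho-Akt Ser473 was read by HTRF as 665/615 ratio ×10^4.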
RXFP1 antag – qHTS Assay for Antagonists of the Relaxin Receptor RXFP1; hit rate 0.59% among 350,000; Relaxin receptor 1 (Homo sapiens), Q9HBX9; activity change, negative = inhibition, % at 57.5 µM; HEK293-RXFP1, relaxin-stimulated cAMP HTRF, 30 min; hits give low values;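 active means activity change of -60% or lower, but not beyond a set lower limit; inconclusive means change between -60% and -40%, or beyond the set limit; inactive means change above -40%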
gsp antagonist – qHTS for Antagonists of gsp, the Etiologic Mutation Responsible for Fibrous Dysplasia/McCune-Albright Syndrome: qHTS. AID 624288, 2012. Potency, µM (series often up to 76.9 µM), usual class: inhibitors. gsp-mutant cells, cAMP HTRF, 30 min. hit rate 0.4% among 340,000; calls by dose curve; cell line not stated here;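 further: intracellular cAMP measured with PDE inhibitor Ro 20-1724 present during compound exposure; nearly all actives have a fitted effect of over 65% in size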
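HTRF cAMP measurement after 30 min RT detection following 30 min, 37C compound treatment alongside […] (added as 300 uM solution) in G418-selected cells seeded at 2000/well and grown 16–24 h.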
Hits are given with their value; [ ] = another dose, or the depositor's remark. Most compounds without a hit are left out; they make up all but 1.2% or so of the library.

`COc1ccc(C(=O)Oc2ccc(Br)cc2C(=S)N2CCOCC2)cc1` gave gsp agonist inactive, RXFP1 ag inactive, pAkt inh inactive, RXFP1 antag -67.2 and gsp antagonist inactive.
Screening COC(=O)c1c(SCC(=O)Nc2ccccc2OC)[nH]c2ccccc2c1=O returned RXFP1 ag inactive.
Screening CCOC(=O)N1CCN(C(=O)c2ccc(-n3c(=S)[nH]c4ccccc4c3=O)cc2)CC1 returned gsp agonist inactive, RXFP1 ag inactive, RXFP1 antag -107.0 and gsp antagonist inconclusive.
`COc1cc(NC(=O)COc2cccc3c2OC(C)(C)C3)cc(OC)c1OC` gave gsp agonist inactive, RXFP1 ag inactive, pAkt inh inactive, RXFP1 antag inactive and gsp antagonist 35µM.
For N#Cc1c(SCC(=O)Nc2nccs2)sc2c(O)cc(=O)[nH]c12 the results were gsp agonist inactive, RXFP1 ag inactive, pAkt inh inactive, RXFP1 antag -87 and gsp antagonist inactive.
O=[N+]([O-])c1ccccc1N/N=C/c1cccc(O)c1O was read as gsp agonist inactive, RXFP1 ag inactive, pAkt inh inactive, RXFP1 antag inactive and gsp antagonist inactive.
For Cc1ccc(-c2nnc3ccc(SCC(=O)NCc4ccco4)nn23)cc1 the results were gsp agonist inactive, RXFP1 ag inactive, pAkt inh inconclusive, RXFP1 antag inactive and gsp antagonist inactive.
For S=C(NCC1CCCO1)N1CCN(c2nc(-c3ccc(Cl)cc3)cs2)CC1 (centres undefined) the results were gsp agonist inactive[15.4 µM], RXFP1 ag inactive, pAkt inh inactive, RXFP1 antag inactive and gsp antagonist 50.1µM.
Screening CCN(CC)c1ccc2cc(-c3nc(-c4ccccc4)no3)c(=O)oc2c1 returned RXFP1 ag inactive and RXFP1 antag inactive.
Screening O=C(COC(=O)c1ccc(O)cc1O)Nc1cc(-c2ccccc2)nn1-c1ccccc1 returned gsp agonist inactive[15.4 µM], RXFP1 ag inactive, pAkt inh inactive, RXFP1 antag -73 and gsp antagonist 35µM.
For Cc1ccc(S(=O)(=O)c2c(Nc3cc(F)ccc3F)sc(C(=O)c3ccc(F)cc3)c2N)cc1 the results were RXFP1 ag inactive.
CCN(CC)CCN1C(=O)C(O)=C(C(=O)c2cc3ccccc3o2)C1c1cccnc1 (centres undefined) was read as gsp agonist inconclusive, RXFP1 ag inactive, pAkt inh inactive, RXFP1 antag inactive and gsp antagonist inactive.
Cc1c(O)nc(SCC(=O)Nc2ccc3c4c(cccc24)CC3)n(-c2ccccc2)c1=O was read as gsp agonist inactive[15.4 µM], RXFP1 ag inactive, pAkt inh inactive, RXFP1 antag inactive and gsp antagonist inactive.
`Cc1ccc(/C=N/NC(=O)C(C)Oc2ccccc2[N+](=O)[O-])s1` (centres undefined) gave gsp agonist inactive, RXFP1 ag inactive, pAkt inh inactive and gsp antagonist 11µM.
`CCN(CC)CC(=O)Oc1ccc(NC(C)=O)cc1` gave RXFP1 antag inactive.
Screening CN/C=C1\C(=O)C(C)(C)Oc2ccc3ccc(=O)oc3c21 returned gsp agonist inactive, RXFP1 ag inactive, pAkt inh -93.5%, RXFP1 antag inactive and gsp antagonist inactive.
Screening O=C(Nc1cc(Cl)ccc1Oc1ccccc1)C1=COCCO1 returned gsp agonist inactive, RXFP1 ag inactive, pAkt inh inactive, RXFP1 antag -75 and gsp antagonist inactive.
Screening CCCCCCCCCCCCCCCC[n+]1cccc2ccccc21 returned gsp agonist inactive, RXFP1 ag inactive, pAkt inh inactive, RXFP1 antag inconclusive and gsp antagonist inactive.
For COc1ccc(N(C)S(=O)(=O)c2ccc3c(c2)CCN3C(=O)C2CC2)c(OC)c1 the results were gsp agonist inactive, RXFP1 ag inactive, pAkt inh inactive, RXFP1 antag inactive and gsp antagonist 28µM.
For COc1cc(C(=O)Nc2nnc(S(=O)(=O)N(C)c3ccccc3)s2)cc(OC)c1OC the results were RXFP1 ag inactive and RXFP1 antag -64.5.
OCCSc1ncnc2c1oc1ccccc12 was read as gsp agonist inactive, RXFP1 ag inactive, pAkt inh inactive, RXFP1 antag inactive and gsp antagonist inactive.
CCCCCc1nc(-c2nonc2N)no1 was read as gsp agonist inactive, RXFP1 ag inactive, pAkt inh -120%, RXFP1 antag inactive and gsp antagonist inactive.
`O=C1C2=C(C(=O)c3ccccc31)C1O[C@](c3ccsc3)(Cc3ccccc31)O2` gave RXFP1 ag inactive[11.5 µM].
Screening COc1ccc(C(=O)Nc2ccc(Cl)c(S(=O)(=O)N3CCOCC3)c2)cc1 returned gsp agonist inactive, pAkt inh inactive, RXFP1 antag inconclusive and gsp antagonist inconclusive.
`CC(C)[C@H](NC(=O)OC(C)(C)C)c1nnc(SCC(=O)Nc2ccc(Br)cc2)o1` gave gsp agonist inactive, RXFP1 ag inactive, pAkt inh inactive, RXFP1 antag inactive and gsp antagonist 35µM.
CCc1ccc(N2CC(C(=O)OCC(=O)Nc3cc(C)on3)CC2=O)cc1 (centres undefined) was read as gsp agonist inactive, RXFP1 ag inactive, pAkt inh -89%, RXFP1 antag inactive and gsp antagonist inactive.
Cc1ccc(NC(=O)COC(=O)Cc2cccs2)c(Br)c1 was read as gsp agonist inactive, RXFP1 ag inactive, pAkt inh inactive, RXFP1 antag inactive and gsp antagonist inactive.
O=C(Nc1ccc(SC(F)F)cc1)c1cc(-c2ccc3c(c2)OCCO3)on1 was read as RXFP1 ag inactive.
`CCc1nn(CC(=O)N2CCN(c3cccc(C(F)(F)F)c3)CC2)c(=O)c2cccn12` gave RXFP1 ag inactive and RXFP1 antag inactive.
CC(OC(=O)/C(C#N)=C/c1ccc(N(C)C)cc1)C(=O)N(C)c1ccccc1 (centres undefined) was read as gsp agonist inactive, RXFP1 ag inactive, pAkt inh inactive, RXFP1 antag inactive and gsp antagonist 25.1µM.
Screening Cc1ccc(C(C)C)c(OCc2ccc(C(=O)N/N=C/c3ccc(C(=O)O)cc3)cc2)c1 returned gsp agonist inactive, RXFP1 ag inactive, pAkt inh inactive, RXFP1 antag -69 and gsp antagonist inactive.
`Cc1ccc2cccc(NC(=O)c3ccc(-c4cc(Cl)ccc4Cl)o3)c2n1` gave RXFP1 ag inactive.
`O=C(Cn1nc(-c2ccccc2)ccc1=O)Nc1ccc(-n2cnnn2)cc1` gave gsp agonist inactive[15.4 µM], RXFP1 ag inactive, pAkt inh inactive, RXFP1 antag inconclusive and gsp antagonist 44.7µM.
